Experimental data from PubChem BioAssay (EPA / NIEHS).
Calls of active or inactive are those of the source. The calls were made as follows: active = hit-call score of the fitted dose curve at least 0.9, where 1 is the maximum; inactive = score below 0.9.

Assays:
[1] = read-out: Thrombomodulin, THBD (gene 7056); experiment: BSK_CASM3C_Thrombomodulin: BioMAP Diversity Plus: CASM3C Assay for Thrombomodulin Biomarker Activity (AID 2283051); details: primary human coronary artery smooth muscle cells; actives raise or lower the signal;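 also: thrombomodulin protein level measured by ELISA 24 h after dosing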
[2] = read-out: Tissue Factor, F3 (gene 2152); experiment: BSK_CASM3C_TissueFactor: BioMAP Diversity Plus: CASM3C Assay for Tissue Factor Biomarker Activity (AID 2283052); details: primary human coronary artery smooth muscle cells; actives raise or lower the signal;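 also: cell surface tissue factor protein level read by ELISA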
[3] = read-out: Interferon-gamma inducible Protein 10 (IP10), CXCL10 (gene 3627); experiment: BSK_hDFCGF_IP10: BioMAP Diversity Plus: hDFCGF Assay for Interferon-gamma inducible Protein 10 (IP10) Biomarker Activity (AID 2283053); details: primary human foreskin fibroblasts; actives raise or lower the signal
Summary of the method: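 Primary foreskin fibroblasts, human; 24 h compound exposure; IP-10 by ELISA; bidirectional fit vs DMSO.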

[4] = read-out: Urokinase-type plasminogen activator receptor (uPAR), PLAUR (gene 5329); experiment: BSK_CASM3C_uPAR: BioMAP Diversity Plus: CASM3C Assay for Urokinase-type plasminogen activator receptor (uPAR) Biomarker Activity (AID 2283054); details: primary human coronary artery smooth muscle cells; actives raise or lower the signal;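 also: cell-surface uPAR protein level quantified by ELISA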
[5] = read-out: Vascular cell adhesion molecule 1 (VCAM1), VCAM1 (gene 7412); experiment: BSK_CASM3C_VCAM1: BioMAP Diversity Plus: CASM3C Assay for Vascular cell adhesion molecule 1 (VCAM1) Biomarker Activity (AID 2283055); details: primary human coronary artery smooth muscle cells; actives raise or lower the signal;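 also: VCAM-1 protein level quantified by ELISA on the cells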
[6] = read-out: Epidermal growth factor receptor (EGFR), EGFR (gene 1956); experiment: BSK_hDFCGF_EGFR: BioMAP Diversity Plus: hDFCGF Assay for Epidermal growth factor receptor (EGFR) Biomarker Activity (AID 2283057); details: primary human foreskin fibroblasts; actives raise or lower the signal
Summary of the method: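 hDFCGF system, primary human foreskin fibroblasts; compound 24 h; EGFR measured by ELISA; DMSO = negative control/baseline; bidirectional fitting.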

[7] = read-out: Interleukin-8 (IL8), CXCL8 (gene 3576); experiment: BSK_hDFCGF_IL8: BioMAP Diversity Plus: hDFCGF Assay for Interleukin-8 (IL8) Biomarker Activity (AID 2283058); details: primary human foreskin fibroblasts; actives raise or lower the signal
Summary of the method: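 ELISA read-out of IL-8 from primary human foreskin fibroblast cultures taken 24 h after dosing; values are bidirectional fits relative to DMSO vehicle.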

[8] = BSK_hDFCGF_Proliferation: Cell Proliferation Assessment in the BioMAP Diversity Plus: hDFCGF Assay (AID 2283059); details: primary human foreskin fibroblasts;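 also: curves fitted for both rise and fall of signal versus DMSO baseline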
Summary of the method: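 Primary human foreskin fibroblasts, sub-confluent; […]; 10% TCA fix, 0.1% SRB stain, A560 total protein. Gain/loss fitted bidirectionally vs DMSO control.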

[9] = read-out: Macrophage colony-stimulating factor (MCSF), CSF1 (gene 1435); experiment: BSK_hDFCGF_MCSF: BioMAP Diversity Plus: hDFCGF Assay for Macrophage colony-stimulating factor (MCSF) Biomarker Activity (AID 2283060); details: primary human foreskin fibroblasts; actives raise or lower the signal
Summary of the method: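 ELISA read-out of M-CSF in human dermal foreskin fibroblast cultures, 24 h after chemical dosing; gain or loss of signal fitted bidirectionally relative to DMSO baseline.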

[10] = read-out: Collagen III, COL3A1 (gene 1281); experiment: BSK_hDFCGF_CollagenIII: BioMAP Diversity Plus: hDFCGF Assay for Collagen III Biomarker Activity (AID 2283056); details: primary human foreskin fibroblasts; actives raise or lower the signal
Summary of the method: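 hDFCGF primary human dermal fibroblasts; 24 h chemical exposure; collagen III by ELISA; bidirectional curve fit vs DMSO baseline (gain or loss of signal).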

Compound | AC50 [1] | outcome [2] | outcome [3] | outcome [4] | AC50 [5] | outcome [6] | outcome [7] | AC50 [8] | AC50 [9] | outcome [1] | AC50 [2] | AC50 [3] | AC50 [4] | AC50 [7] | outcome [5] | outcome [8] | outcome [9] | outcome [10]
Nc1ccc(Cl)cc1N | 5.73 µM (active) | inactive | inactive | inactive | 3.97 µM (active) | inactive | inactive | 11.2 µM (active) | 6.73 µM (active) |  |  |  |  |  |  |  |  | 
ClC1=C(Cl)C2(Cl)C3C(Cl)C=CC3C1(Cl)C2(Cl)Cl (stereo not drawn) |  |  |  |  | 30.2 µM (active) | inactive |  | 10.3 µM (active) | 9.47 µM (active) | inactive | 29.3 µM (active) | 8.86 µM (active) | 31.8 µM (active) | 11.4 µM (active) |  |  |  | 
Clc1ccc(C(c2ccc(Cl)cc2)C(Cl)(Cl)Cl)cc1 | 6.95 µM (active) |  |  |  | 20 µM (active) | inactive |  | 5.38 µM (active) | 10.9 µM (active) |  | 33.2 µM (active) | 14.1 µM (active) | 20 µM (active) | 27.3 µM (active) |  |  |  | 
CCC12COCN1COC2 |  | inactive | inactive | inactive |  | inactive | inactive |  |  | inactive |  |  |  |  | inactive | inactive | inactive | 
C[N+](C)(C)CC1CO1 (stereo not drawn) |  | inactive | inactive | inactive |  | inactive | inactive |  |  | inactive |  |  |  |  | inactive | inactive | inactive | 
CC(C)N(Cc1ccccc1)C(=O)C(C)(C)C |  | inactive | inactive | inactive |  | inactive | inactive |  |  | inactive |  |  |  |  | inactive | inactive | inactive | 
Nc1ccc(N=Nc2ccccc2)cc1 |  | inactive |  |  |  | inactive | inactive | 8 µM (active) |  | inactive |  | 29.3 µM (active) | 3.9 µM (active) |  | inactive |  | inactive | 
COC(=O)Nc1nc2ccccc2[nH]1 |  | inactive | inactive |  |  | inactive | inactive | 0.224 µM (active) |  | inactive |  |  | 9.38 µM (active) |  | inactive |  | inactive | 
CC(O)CCO (stereo not drawn) |  | inactive | inactive | inactive |  | inactive | inactive |  |  | inactive |  |  |  |  | inactive | inactive | inactive | 
CC(C)COC(=O)c1ccccc1C(=O)OCC(C)C | 20 µM (active) | inactive |  | inactive |  | inactive | inactive |  | 14.4 µM (active) |  |  | 30.3 µM (active) |  |  | inactive | inactive |  | 
O=Cc1ccco1 |  | inactive | inactive | inactive |  | inactive | inactive |  |  | inactive |  |  |  |  | inactive | inactive | inactive | 
CC(C)(C)OOC(=O)c1ccccc1 |  | inactive |  | inactive |  | inactive |  | 20 µM (active) | 34.1 µM (active) | inactive |  | 33.2 µM (active) |  | 34.3 µM (active) | inactive |  |  | 
Cc1cccc(N)c1N | 9.78 µM (active) | inactive | inactive | inactive | 13.8 µM (active) | inactive | inactive |  | 0.853 µM (active) |  |  |  |  |  |  | inactive |  | 
O=C(Nc1ccccc1)c1ccccc1I |  | inactive | inactive | inactive |  | inactive | inactive |  |  | inactive |  |  |  |  | inactive | inactive | inactive | 
c1ccc(C2CO2)cc1 (stereo not drawn) |  | inactive | inactive | inactive |  | inactive | inactive |  |  | inactive |  |  |  |  | inactive | inactive | inactive | 
Clc1ccc(Cl)c(Cl)c1 |  | inactive | inactive | inactive |  | inactive | inactive |  |  | inactive |  |  |  |  | inactive | inactive | inactive | 
Brc1ccc(Oc2ccccc2)cc1 |  | inactive | inactive | inactive |  | inactive | inactive |  |  | inactive |  |  |  |  | inactive | inactive | inactive | 
Cc1ccc([N+](=O)[O-])cc1 |  | inactive | inactive | inactive |  | inactive | inactive |  |  | inactive |  |  |  |  | inactive | inactive | inactive | 
c1ccc2c(c1)-c1cccc3cccc-2c13 |  | inactive | inactive | inactive |  | inactive | inactive | 23.7 µM (active) |  | inactive |  |  |  |  | inactive |  | inactive | 
OCCOCCO |  | inactive | inactive | inactive |  | inactive | inactive |  |  | inactive |  |  |  |  | inactive | inactive | inactive | 
CS(=O)(=O)NC(=O)c1cc(Oc2ccc(C(F)(F)F)cc2Cl)ccc1[N+](=O)[O-] |  |  | inactive | inactive |  | inactive | inactive |  |  | inactive |  |  |  |  | inactive | inactive | inactive | inactive
c1ccc(NNc2ccccc2)cc1 | 15.9 µM (active) | inactive | inactive | inactive |  | inactive | inactive |  |  |  |  |  |  |  | inactive | inactive | inactive | 
